# According to PubChem BioAssay:
# Calls of active or inactive are those of the source.
# Columns and labels:
# [1] = anti-His antibody binders, primary screen, artefact control for SMM control protein annotation, biochemical, small-molecule microarray, 635 nm fluorescence (AID 1128); conditions: anti-His Alexa647 antibody binding, higher = more signal;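 further: score merges feature fluorescence with signal-to-noise for each printed compound spot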
# [2] = tested on: Human papillomavirus type 1a E7 protein (residues 1-88); test: HPV1a E7 small-molecule binders, primary screen, biochemical, small-molecule microarray, residues 1-88, 635 nm (AID 1129); conditions: small-molecule microarray binding, fluorescence 635 nm; higher = more signal
# [3] = target: Focal adhesion kinase 1 (Homo sapiens) (UniProt Q05397); test: small-molecule microarray binders of FAK, primary screen, biochemical, 635/667 nm fluorescence, BSA, DTT (AID 1130); conditions: PTK2 binding, 635 nm fluorescence, higher = more signal;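 further: composite of spot emission at 667 nm and signal to noise over triplicate slides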
# Chain of Focal adhesion kinase 1 (Homo sapiens) (Q05397 whole entry, looked up): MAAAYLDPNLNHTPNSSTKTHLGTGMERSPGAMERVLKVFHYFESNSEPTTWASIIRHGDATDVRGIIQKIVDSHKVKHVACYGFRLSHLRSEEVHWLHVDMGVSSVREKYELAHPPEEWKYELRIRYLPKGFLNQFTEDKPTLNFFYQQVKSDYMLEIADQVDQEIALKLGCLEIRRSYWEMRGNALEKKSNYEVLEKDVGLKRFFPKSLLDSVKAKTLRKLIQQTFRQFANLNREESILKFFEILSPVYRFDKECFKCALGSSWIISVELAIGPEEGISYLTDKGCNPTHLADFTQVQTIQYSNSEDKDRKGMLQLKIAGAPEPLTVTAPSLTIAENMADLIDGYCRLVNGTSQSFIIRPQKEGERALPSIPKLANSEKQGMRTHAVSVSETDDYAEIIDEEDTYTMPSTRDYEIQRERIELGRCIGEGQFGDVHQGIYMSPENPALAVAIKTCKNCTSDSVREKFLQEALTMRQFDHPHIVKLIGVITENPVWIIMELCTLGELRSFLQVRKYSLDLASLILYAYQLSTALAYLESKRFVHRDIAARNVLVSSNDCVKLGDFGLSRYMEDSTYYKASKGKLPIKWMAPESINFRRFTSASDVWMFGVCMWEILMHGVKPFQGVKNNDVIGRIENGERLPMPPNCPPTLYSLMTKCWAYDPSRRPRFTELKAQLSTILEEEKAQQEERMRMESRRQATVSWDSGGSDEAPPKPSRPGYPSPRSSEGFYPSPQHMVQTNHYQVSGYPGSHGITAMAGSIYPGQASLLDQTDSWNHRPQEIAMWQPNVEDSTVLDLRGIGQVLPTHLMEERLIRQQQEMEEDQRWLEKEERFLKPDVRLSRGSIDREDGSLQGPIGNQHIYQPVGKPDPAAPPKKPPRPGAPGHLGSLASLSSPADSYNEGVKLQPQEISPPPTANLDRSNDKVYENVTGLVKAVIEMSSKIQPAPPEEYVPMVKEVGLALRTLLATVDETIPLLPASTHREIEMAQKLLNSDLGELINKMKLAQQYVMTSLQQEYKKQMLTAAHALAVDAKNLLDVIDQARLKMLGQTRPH
# [4] = tested on: Fibrinogen (Alexa647-labelled); test: fibrinogen binders on compound microarrays, profiling panel, artefact control for SMM control-protein annotation, biochemical, small-molecule microarray, 635/667 nm fluorescence (AID 1131); conditions: fibrinogen-A647 binding fluorescence, higher = more signal;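 further: z-score merges 667 nm fluorescence with per-spot signal-to-noise over triplicate slides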
# [5] = target: Follistatin (Homo sapiens) (UniProt P19883); test: follistatin binders on small-molecule microarrays, primary screen, biochemical, small-molecule microarray, 635/667 nm fluorescence (AID 1132); conditions: FST binding, 635 nm fluorescence, higher = more signal
# Chain of Follistatin (Homo sapiens) (P19883 whole entry, looked up): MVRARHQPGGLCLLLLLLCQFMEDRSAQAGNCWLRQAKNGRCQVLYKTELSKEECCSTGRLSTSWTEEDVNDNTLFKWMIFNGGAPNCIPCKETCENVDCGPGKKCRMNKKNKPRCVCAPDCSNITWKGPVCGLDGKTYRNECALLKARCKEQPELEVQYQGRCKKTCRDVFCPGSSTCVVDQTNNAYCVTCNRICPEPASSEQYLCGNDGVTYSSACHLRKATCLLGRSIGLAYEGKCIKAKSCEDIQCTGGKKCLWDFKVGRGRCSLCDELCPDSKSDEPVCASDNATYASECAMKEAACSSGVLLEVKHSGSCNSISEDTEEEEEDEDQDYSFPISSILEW
# [6] = target: Fibroblast growth factor 2 (Homo sapiens) (UniProt P09038); test: FGF2 binders on small-molecule microarrays, primary screen, biochemical, small-molecule microarray, 635/667 nm fluorescence (AID 1133); conditions: small-molecule microarray binding, FGF2, fluorescence 635/667; higher = more signal
# Chain of Fibroblast growth factor 2 (Homo sapiens) (P09038 whole entry, looked up): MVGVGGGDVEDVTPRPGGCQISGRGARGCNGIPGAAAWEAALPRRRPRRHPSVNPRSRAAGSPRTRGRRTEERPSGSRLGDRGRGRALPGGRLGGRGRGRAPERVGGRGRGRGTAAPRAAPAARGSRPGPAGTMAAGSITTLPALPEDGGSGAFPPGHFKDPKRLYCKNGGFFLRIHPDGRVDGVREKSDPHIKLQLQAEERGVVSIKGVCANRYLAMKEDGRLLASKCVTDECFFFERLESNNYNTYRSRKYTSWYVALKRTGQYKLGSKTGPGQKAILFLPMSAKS
# [7] = mitochondrial membrane potential change in A549 cells, profiling panel, cell-based, JC-1 fluorescence, basal, 24 h, 100 nL (AID 1138); conditions: higher = more signal;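 further: A549 lung adenocarcinoma cells under basal conditions with no added stimulus; test concentration not given here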
# [8] = tested on: Lefty1; test: Lefty1 binders on small-molecule microarrays, primary screen, biochemical, small-molecule microarray, 635/667 nm fluorescence (AID 1139); conditions: small-molecule microarray binding, fluorescence 635/667; higher = more signal
# [9] = tested on: wheat germ agglutinin (Triticum aestivum), Alexa647-labelled; test: wheat germ agglutinin binders on compound microarrays, profiling panel, artefact control for SMM control-protein annotation, biochemical, small-molecule microarray, 635/667 nm fluorescence (AID 1140); conditions: WGA-A647 binding, 635 nm fluorescence, higher = more signal;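 further: score merges 667 nm feature emission with signal to noise over triplicate slides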
# [10] = target: Luciferin 4-monooxygenase (Photinus pyralis) (UniProt P08659); test: firefly luciferase enzyme inhibitors, primary screen, biochemical, luminescence, purified enzyme, 2006 set (AID 1141); conditions: SteadyGlo luminescence, 30 min, higher = more signal, called active from +8 up or from −8 down;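 further: cell-free assay with purified firefly luciferase at 100 ng per well in PBS; test concentration not given here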
# Chain of Luciferin 4-monooxygenase (Photinus pyralis) (P08659 whole entry, looked up): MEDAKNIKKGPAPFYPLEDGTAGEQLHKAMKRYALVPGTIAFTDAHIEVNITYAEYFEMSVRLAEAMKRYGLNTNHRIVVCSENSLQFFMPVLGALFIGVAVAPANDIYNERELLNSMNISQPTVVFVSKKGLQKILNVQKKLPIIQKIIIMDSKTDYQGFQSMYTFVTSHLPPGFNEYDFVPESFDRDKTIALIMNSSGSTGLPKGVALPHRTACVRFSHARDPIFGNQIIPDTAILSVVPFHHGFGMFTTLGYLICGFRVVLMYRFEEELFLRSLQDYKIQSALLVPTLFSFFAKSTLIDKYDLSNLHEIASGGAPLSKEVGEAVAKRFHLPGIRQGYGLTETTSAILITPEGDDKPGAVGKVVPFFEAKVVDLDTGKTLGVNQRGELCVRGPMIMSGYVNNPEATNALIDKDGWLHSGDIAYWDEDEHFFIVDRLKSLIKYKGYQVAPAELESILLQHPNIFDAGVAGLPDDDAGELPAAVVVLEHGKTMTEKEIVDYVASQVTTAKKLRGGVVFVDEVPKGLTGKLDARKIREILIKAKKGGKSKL
Compound,composite z-score [1],composite z-score [2],composite z-score [3],composite z-score [4],composite z-score [5],composite z-score [6],z-score [7],composite z-score [8],composite z-score [9],z-score [10]
CCCCCCc1nc(Cc2cc(OC)c(OC)c(OC)c2)cc2c1[Si](C(C)C)(C(C)C)O[C@H]2c1ccccc1,0.0156,0.0994,-0.148,0.146,0.571,0.675,0.216,0.845,-0.17,0.555 (inactive)
CC1CC/C=C\[C@H]2OC34C=CCN(c5ccc6ccccc6c5)C(=O)[C@H]3N(C(C)CO)C(=O)[C@@H]4C2C(=O)O1 (stereo not given in full),0.0166,-1.72,-0.785,-1.17,-0.69,-0.911,0.838,-0.546,-0.946,-1.2 (inactive)
O=C1c2ccccc2[C@@]2(Cc3ccccc3N(Cc3ccccc3)C2=O)[C@H](c2ccc(CO)cc2)N1Cc1ccccc1Cl,-0.743,-1.14,-0.0858,-1.2,-0.465,-0.395,-0.00887,-0.0772,-0.45,1.3 (inactive)
CC(C)C(O)C1C=CC2C(=O)NC(=O)C2N1Nc1ccccn1 (stereo not given),1.25,0.218,-0.0716,0.285,0.712,0.0205,0.44,0.129,0.169,-0.362 (inactive)
C=CCOC(=O)[C@H]1[C@@H]2C(=O)O[C@@H](c3ccccc3)[C@@H](c3ccccc3)N2[C@@H](c2ccc(OCCOC(=O)[C@@H]3C[C@@H]4C(=O)N[C@@H](CCCC[N+](C)(C)C)C(=O)N4[C@@H]3c3ccc(O)cc3)cc2)[C@]12C(=O)Nc1ccc(I)cc12,1.08,0.377,0.898,0.4,1.32,1.48,-1.77,1.01,0.422,-2.99 (inactive)
CN(C)CCCNC(=O)[C@@H]1c2ccccc2C(=O)N(Cc2ccccc2C(F)(F)F)[C@H]1c1ccc(CO)cc1,-1.51,0.197,-0.142,-0.126,0.0865,-0.361,2.89,-0.913,0.1,-1.13 (inactive)
COC(=O)[C@]1(CCC(=O)OC(C)(C)C)N=C(c2ccc(OCCCO)cc2)O[C@@H]1c1ccccc1N=[N+]=[N-],0.477,0.993,-0.212,-0.306,1.29,0.626,1.3,-0.0341,0.658,-6.42 (inactive)
Cc1ccccc1C(O)C1C=CC2C(=O)N(c3ccccc3)C(=O)C2N1Nc1ccccc1 (stereo not given),1.53,1.25,0.969,1.03,1.3,0.0635,-0.128,0.55,1.33,-0.818 (inactive)
O=C(NC1CC1)[C@@H]1c2ccccc2C(=O)N(CC23CC4CC(CC(C4)C2)C3)[C@H]1c1ccc(CO)cc1,1.17,1.12,0.476,0.919,1.44,1.28,0.0467,1.33,0.33,0.7 (inactive)
COCCOC(=O)N1C(=O)[C@@]2(c3cc(C#CCC(C(=O)OC)C(=O)OC)ccc31)[C@H](C(=O)Nc1nc3ccccc3s1)[C@H]1C(=O)O[C@H](c3ccccc3)[C@H](c3ccccc3)N1[C@@H]2c1ccc(OCCO)cc1,2.33,0.988,0.35,0.746,1.39,1.79,-2.33,1.64,0.44,-4.07 (inactive)
C=C(CCCC)/C(=C/C[C@H](OC(C)=O)c1cccc(OCCO)c1)c1cnc2ccccc2c1,-0.966,-0.263,-0.494,-0.785,0.389,-0.183,2.35,0.177,0.324,-1.29 (inactive)
C=CCC(OC(C)=O)[C@@H]1[C@@H](N(Cc2cccc3ccccc23)C(=O)c2ccc(-c3ccccc3)cc2)c2cc(OCCCO)ccc2N1C(=O)Cc1ccc2ccccc2c1 (stereo not given in full),0.203,0.0951,-0.166,-0.052,0.592,0.0824,0.412,-0.415,-0.194,0.223 (inactive)
CCCCC(O)C1C=CC2C(=O)N(c3ccccc3)C(=O)C2N1Nc1ccccc1 (stereo not given),0.781,1.14,0.438,0.543,-0.0278,-1.26,0.656,0.173,1.17,0.438 (inactive)
C=CCC(OC(C)=O)[C@@H]1[C@@H](N(Cc2ccc(-c3cccc(C(F)(F)F)c3)o2)C(=O)c2ccc(-c3ccccc3)cc2)c2cc(OCCCO)ccc2N1C(=O)c1ccc2ccccc2c1 (stereo not given in full),-0.191,-0.06,0.0473,-0.0951,1.02,0.23,0.413,1.17,0.0415,0.85 (inactive)
CC(C)(C)OC(=O)CC[C@@]1(C(=O)NCCN2CCOCC2)N=C(c2ccc(OCCCO)cc2)O[C@@H]1c1ccccc1CN=[N+]=[N-],0.384,0.372,0.499,1.01,-0.0674,-0.495,-0.293,-0.0313,0.608,-4.33 (inactive)
COc1ccc(C(O)C2C=CC3C(=O)N(c4ccccc4)C(=O)C3N2Nc2ccc(C#N)cc2)cc1OCc1ccccc1 (stereo not given),1.86,1.21,1.3,0.506,0.636,-0.529,0.399,-0.56,1.15,0.188 (inactive)
